# Target: Platelet-derived growth factor receptor beta (Homo sapiens) (UniProt P09619)
# Details: at 1 µM
# 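Further: each value is a mean percent inhibition.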
# Sequence of Platelet-derived growth factor receptor beta (Homo sapiens) (P09619 whole entry): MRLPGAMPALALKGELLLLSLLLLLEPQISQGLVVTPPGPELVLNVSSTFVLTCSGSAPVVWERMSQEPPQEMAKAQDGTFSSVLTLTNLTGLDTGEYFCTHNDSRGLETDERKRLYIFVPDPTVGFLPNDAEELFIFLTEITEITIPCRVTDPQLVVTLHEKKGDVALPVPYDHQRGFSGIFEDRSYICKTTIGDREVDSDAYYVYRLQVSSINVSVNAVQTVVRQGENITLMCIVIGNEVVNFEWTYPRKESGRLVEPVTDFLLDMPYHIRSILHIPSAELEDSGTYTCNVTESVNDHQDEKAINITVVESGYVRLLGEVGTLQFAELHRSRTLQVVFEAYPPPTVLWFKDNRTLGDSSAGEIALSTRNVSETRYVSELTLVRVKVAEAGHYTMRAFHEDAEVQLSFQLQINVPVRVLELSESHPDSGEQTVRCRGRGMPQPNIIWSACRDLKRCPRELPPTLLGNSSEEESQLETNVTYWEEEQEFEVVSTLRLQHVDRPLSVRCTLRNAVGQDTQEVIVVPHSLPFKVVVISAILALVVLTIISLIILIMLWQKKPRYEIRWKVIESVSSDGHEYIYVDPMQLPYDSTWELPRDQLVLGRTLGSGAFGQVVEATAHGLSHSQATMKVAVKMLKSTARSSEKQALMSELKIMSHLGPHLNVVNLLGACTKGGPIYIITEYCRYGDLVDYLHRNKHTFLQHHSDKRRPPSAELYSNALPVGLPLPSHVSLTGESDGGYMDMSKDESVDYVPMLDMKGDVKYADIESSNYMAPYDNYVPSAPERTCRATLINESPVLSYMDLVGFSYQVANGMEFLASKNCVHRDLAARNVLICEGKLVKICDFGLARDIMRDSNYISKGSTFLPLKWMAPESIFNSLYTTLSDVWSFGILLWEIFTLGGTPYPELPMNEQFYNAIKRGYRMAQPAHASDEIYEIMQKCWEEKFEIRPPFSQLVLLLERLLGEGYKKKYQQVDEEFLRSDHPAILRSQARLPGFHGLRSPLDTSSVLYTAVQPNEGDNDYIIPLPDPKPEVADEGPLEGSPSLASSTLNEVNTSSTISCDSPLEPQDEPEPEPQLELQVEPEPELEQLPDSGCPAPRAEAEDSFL
row,Structure (SMILES),inhibition [%]
1,[O-][S+]1CCN(Cc2ccc(-c3ccc4ncnc(Nc5ccc(OCc6ccccc6)c(Cl)c5)c4c3)o2)CC1,4.43
2,C[C@@H](Oc1cc(-n2cnc3ccc(OC[C@@H](O)CO)cc32)sc1C(N)=O)c1ccccc1Cl,54.6
3,OCc1ccc(-c2nc(-c3ccccn3)c(-c3ccc4c(c3)OCO4)[nH]2)cc1,11
4,NS(=O)(=O)c1ccc(Nc2cc(-c3cccc(O)c3)n[nH]2)cc1,26.1
5,Nc1ccc(C#Cc2cncnc2Nc2ccc(OCc3cccc(F)c3)c(Cl)c2)cc1,3.64
6,Cc1ccc(Nc2ccnc(Nc3cccc(C(N)=O)c3)n2)cc1O,79.7
7,CCCN1CCCC(c2ccc(Nc3nc(Nc4cc(F)ccc4C(N)=O)c4cc[nH]c4n3)c(OC)c2)C1 (stereo not drawn),32.2
8,N#Cc1cccc(Nc2nccc(-c3cnn4ncccc34)n2)c1,65.1
9,COc1cc(Nc2nccc(-c3cnn4ncccc34)n2)cc(OC)c1,84.5
10,CS(=O)(=O)CCNCc1nc(-c2ccc3ncnc(Nc4ccc(OCc5cccc(C(F)(F)F)c5)cc4)c3c2)cs1,10.1
11,Cc1ccc(O)cc1Nc1ccnc2ccc(S(C)(=O)=O)cc12,84.2
12,Cc1nc(-c2ccccc2)n2nc(NCCCN3CCOCC3)ncc12,5.95
13,COc1cccc(-n2ncc3c(N/N=C/c4ccc(S(C)(=O)=O)cc4)ncnc32)c1,78.1
14,NC(=O)c1sc(-n2cnc3ccccc32)cc1OCc1ccccc1Br,14.4
15,CS(=O)(=O)Nc1cccc(-c2ccc3c(NC(=O)C4CC4)n[nH]c3c2)c1,7.8
16,COc1cccc(-n2ncc3c(N/N=C/c4ccc(C)cc4)ncnc32)c1,21.1
17,NS(=O)(=O)c1cccc(Nc2cc(-c3ccc(F)cc3)n[nH]2)c1,38

row,Structure (SMILES),inhibition [%]
1,COC(=O)c1ccc2c(c1)C(=Cc1cc(Br)c(O)c(Br)c1)C(=O)N2,6.26
2,CCS(=O)(=O)c1ccc(OC)c(Nc2nccc(N(C)c3ccc4c(C)n[nH]c4c3)n2)c1,70.9
3,O=S(=O)(CCOCc1ccc(-c2ccc3ncnc(Nc4ccc(OCc5cccc(F)c5)c(Cl)c4)c3c2)o1)c1ccccc1,7.33
4,Cc1cc(-c2ccccn2)cc(C)c1/C=C/c1cncc(-c2nn[nH]n2)c1,13.4
5,CN(C)C(=O)O[C@@H]1CN[C@@H](C#Cc2cc3ncnc(Nc4ccc(OCc5cccc(F)c5)c(Cl)c4)c3s2)C1,9.98
6,Oc1cccc(-c2nc(-c3ccccc3)[nH]c2-c2ccncc2)c1,17.1
7,CN1CCN(C(=O)c2ccc(NC(=O)Nc3ccc(N(C)c4ccnc(Nc5ccc(CS(C)(=O)=O)cc5)n4)cc3)cc2)CC1,79.3
8,COc1cc(/C=N/Nc2ncnc3c2cnn3C(C)C)ccc1O,45.1
9,FC(F)(F)c1ccc(-c2nn3ncccc3c2-c2ccnc(Nc3ccc4c(c3)OCCO4)n2)cc1,17.4
10,Nc1nccc(-c2c(-c3ccc(F)cc3)ncn2CCCN2CCOCC2)n1,11.8
11,Cc1ccc(C(=O)NC2CC2)cc1-c1ccc2[nH]ncc2c1,6.94
12,COc1cc2ncn(-c3cc(OCc4ccccc4S(C)(=O)=O)c(C#N)s3)c2cc1OC,78.1
13,COc1ccc2ncnc(Nc3ccc(OCc4ccccc4)cc3)c2c1,7.02
14,COC(=O)Nc1nc2cc(Oc3ccc(NC(=O)Nc4cccc(Br)c4)cc3)ccc2[nH]1,35.9
15,Cc1ccc2c(-c3ccnc(Nc4cccc(C(F)(F)F)c4)n3)c(-c3ccccc3)nn2n1,85.2
16,COc1cc2ncnc(Nc3ccc(C)c(O)c3)c2cc1OC,76.6

# From ChEMBL document CHEMBL1961873, “Compounds: GSK PKIS; Assays: Nanosyn kinase panel” (2012)
